# APEX1 inh – APE1 (human) endonuclease inhibition; P27695; recombinant APE1, TAMRA/BHQ-2 abasic DNA cleavage fluorescence; Potency, µM (highest dose often 65.8 µM), without a hit: at the highest dose activity change, negative = inhibition, usual class: inhibitors; 350,000 tested, 0.35% active; AID 2517;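 note: plate controls were vehicle for no effect and reference inhibitor for full effect; nearly all actives have a fitted effect of over 55% in size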
# Target sequence (P27695 whole entry, looked up): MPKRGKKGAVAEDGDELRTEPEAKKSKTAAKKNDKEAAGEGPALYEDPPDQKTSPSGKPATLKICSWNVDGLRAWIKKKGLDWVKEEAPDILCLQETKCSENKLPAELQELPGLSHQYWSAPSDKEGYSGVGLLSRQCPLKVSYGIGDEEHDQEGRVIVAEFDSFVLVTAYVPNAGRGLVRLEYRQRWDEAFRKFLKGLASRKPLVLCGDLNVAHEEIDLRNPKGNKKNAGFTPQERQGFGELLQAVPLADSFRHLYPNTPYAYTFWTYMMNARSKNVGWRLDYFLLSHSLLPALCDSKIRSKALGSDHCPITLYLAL
#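 APE1 at 0.75 nM final was preincubated with compound 15 min at room temperature, then 50 nM double-stranded THF abasic-site substrate (5'-TAMRA/3'-BHQ-2) was added. Fluorescence (ex 525/em 598 nm) was read kinetically; third-minus-first read gave activity.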
# FEN1 inh – blocks human flap endonuclease 1. 390,000 tested, 0.35% active. Recombinant FEN1 flap cleavage, fluorescence, 15 min. Potency, µM (titrated, usually from 114 µM), for the others: at the highest dose activity change, negative = inhibition, most hits filed as inhibitors. AID 588795. P39748; note: nearly all actives have a fitted effect of over 65% in size
# Target sequence (P39748 whole entry, looked up): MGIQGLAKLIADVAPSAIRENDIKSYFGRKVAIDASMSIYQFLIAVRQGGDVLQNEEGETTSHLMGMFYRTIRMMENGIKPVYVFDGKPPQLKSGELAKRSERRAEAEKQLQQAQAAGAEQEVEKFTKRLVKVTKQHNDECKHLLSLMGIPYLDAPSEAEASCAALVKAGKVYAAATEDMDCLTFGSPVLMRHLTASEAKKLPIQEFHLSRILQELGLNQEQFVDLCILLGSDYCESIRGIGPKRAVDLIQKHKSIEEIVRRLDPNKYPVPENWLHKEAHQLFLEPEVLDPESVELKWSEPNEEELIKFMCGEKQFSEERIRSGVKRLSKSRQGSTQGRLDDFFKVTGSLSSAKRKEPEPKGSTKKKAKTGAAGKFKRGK
#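 FEN1 at 10 nM preincubated with compounds 15 min at room temperature, then flap DNA substrate added at 50 nM final. Signal read at 0 and 15 min; concentration-response fitted with four-parameter Hill equation.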
# RECQ1 inh-1 – blocks DNA unwinding by human RECQ1; 240,000 tested, 0.54% active; RECQ1 DNA unwinding, red fluorescence kinetic read; Potency, µM (doses to about 57.3 µM), without a hit: at the top dose activity, negative = inhibition, usual class: inhibitors; P46063;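 note: plate controls were vehicle for no effect and no enzyme for full effect; nearly all actives have a fitted effect of over 30% in size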
#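 RECQ1T1 50 nM; forked duplex (20 bp + 30-nt ss tails) 200 nM, ATP 2 mM final; pH 8.0, 2 mM MgCl2, 2.5 ug/ml poly(dI-dC); 15 min compound preincubation; discontinuous kinetic read over 2 h at RT.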
# WRN helicase inh – inhibitors of human WRN helicase | AID 651768 | 360,000 tested, 0.46% active | Potency, µM (series often up to 114 µM), for inactives: top-dose activity change, negative = inhibition, hits mostly inhibitors | WRN helicase unwinding, fluorescent forked duplex, kinetic; note: nearly all actives have a fitted effect of over 55% in size
#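 Fluorescence dequenching readout, ex 525 nm/em 598 nm, kinetic mode: forked duplex DNA (100 nM final) with adjacent fluorophore and quencher unwound by WRN (20 nM final) with 2 mM ATP. Compound preincubation 15 min, room temperature.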
# BLM inh – Bloom syndrome helicase (human) inhibition | 350,000 tested, 0.2% active | P54132 | Potency, µM (series often up to 56.1 µM), inactives show top-dose activity change, negative = inhibition, hits mostly inhibitors | recombinant BLM DNA unwinding, fluorescence dequenching;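 note: plate controls were vehicle for no effect and no enzyme for full effect; nearly all actives have a fitted effect of over 35% in size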
# RECQ1 inh conf – confirmation of human RECQ1 helicase inhibitors; shares compounds with RECQ1 inh-1; RECQ1 helicase DNA unwinding, fluorescence; Potency, µM (series often up to 229 µM), for the others: at the top dose activity change, negative = inhibition, most hits filed as inhibitors; 610 tested, 28% active; AID 2708; note: nearly all actives have a fitted effect of over 45% in size
# ADP FP counter – displaces ADP in a fluorescence polarization counter-screen for RECQ1 hits; ADP fluorescence polarization displacement counterscreen; AID 2711; 530 tested, 27% active; shares compounds with RECQ1 inh-1; Potency, µM (highest dose often 228 µM), for the others: top-dose activity change, negative = inhibition, most hits filed as inhibitors; note: nearly all actives have a fitted effect of over 45% in size
# RECQ1 inh-2 – blocks human RECQ1 DNA unwinding. shares compounds with RECQ1 inh-1. recombinant RECQ1 DNA unwinding, red fluorescence. Potency, µM (top dose mostly 119 µM), without a hit: at the highest dose activity, negative = inhibition, usual class: inhibitors. 1,100 tested, 15% active. AID 504841; note: nearly all actives have a fitted effect of over 50% in size
# * hit, by the source's call; i = inactive; u = inconclusive; x = not tested or not shown; ! = not active in a repeat; [ ] = another dose, or the depositor's remark. A selection: hits, their analogues and other compounds. The true share with any hit is near 0.87%. Calls come from the whole dose curve; as a rule, active = well fitted curve in the direction sought with a large enough effect; inconclusive = small, poorly fitted or top-dose-only effect, or another doubt; inactive = no such curve, though single readings can be large; an effect the other way counts as inactive or inconclusive. Unless noted, % is set by controls: 0 for no effect and ±100 for the full control effect; potency is the fitted concentration of half-maximal effect.
SMILES,APEX1 inh,FEN1 inh,RECQ1 inh-1,WRN helicase inh,BLM inh,RECQ1 inh-2,others
O=C(NC(Cc1ccccc1)C(=O)O)/C(=C/c1ccccc1)NC(=O)c1cccc(Br)c1 (centres undefined),4%,-2%,-3%,u,-9%,x,RECQ1 inh conf=11%;ADP FP counter=u
CCc1ccccc1NC(=O)Nc1cc(C(=O)NCc2ccc(OC)cc2)ccc1N1CCCC1,x,50%,x,x,-2%,x,
CCS(=O)(=O)N1CCc2cc(C(=O)N3CCN(c4ccc(OC)cc4)CC3)ccc21,x,-23%,x,x,-16%,x,
Cc1nnc(C)n1/N=C/c1ccc(-c2ccccc2Cl)o1,-7%,-4%,x,11%,0%,x,
CC(Oc1ccccc1)C(=O)Nc1ccc(S(=O)(=O)N2CCN(C)CC2)cc1 (centres undefined),-3%,-1%,x,9%,x,x,
COc1cc(NC(=O)c2cc(-c3cccc(Cl)c3)on2)c(OC)cc1Cl,x,10%,x,x,-3%,x,
C=CCN1C(=O)CS/C1=N\S(=O)(=O)c1ccc(Cl)cc1,-4%,-2%,u,12%,0%,-10%,
Cc1ccc(NC(=O)CCC(=O)N2Cc3ccccc3Oc3ncccc32)cc1,x,-10%,x,x,2%,x,
c1ccc2oc(-c3[nH]ncc3CN3CCSCC3)cc2c1,-1%,-17%,u,2%,-1%,2%,
COc1ccc2c(c1)cc(C(O)c1ccccn1)n2S(=O)(=O)c1ccccc1 (centres undefined),u,-9%,-13%,0%,-3%,x,
C(=C\c1nccc2ccccc12)/c1ccc(N2CCOCC2)cc1,x,-17%,x,x,x,x,
CCCCNC(=O)[C@@H]1CC=C[C@@H]2CCN(CCCC)C(=O)[C@@H]21,x,-4%,x,x,x,x,
O=C(CSc1nc2c(c(=O)[nH]1)CN(Cc1ccc3c(c1)OCO3)CC2)Nc1ccc(F)c(F)c1,x,-2%,x,x,-1%,x,
Nc1cc(N)cc(-c2nc3ccccc3[nH]2)c1,-1%,3%,-9%,-25%,-8%,x,
CC(C)CSC1=NSC2=NC(=O)/C(=C\c3coc4ccccc4c3=O)C(=N)N12,1%,u,u,u,-24%,x,
N/C(=N\OC(=O)c1cccs1)c1cccc([N+](=O)[O-])c1,13%,-5%,45µM*,7%,-7%,-8%,
O=C(NCc1ccccc1)C(c1ccco1)N(C(=O)c1cnccn1)c1ccc(F)cc1 (centres undefined),-9%,7%,-2%,-7%,-7%,x,
COc1cc(C2CC(=O)N3CN(Cc4ccco4)CSC3=C2C#N)ccc1OCc1ccccc1 (centres undefined),7%,u,u,-21%,-23%,-7%,
Cc1ccc(NC(=O)C2CCN(S(=O)(=O)c3c(C)noc3/C=C/c3ccco3)CC2)nc1,-5%,-10%,35µM*,-26%,-5%,-11%,
COc1cccc(=O)c2c(C)n(C)c(C)c12,-9%,-2%,u,-28%,-18%,-21%,
COc1ccc(NC(=O)CCNS(=O)(=O)c2ccc3c(c2)CCC(=O)N3)cc1,2%,-14%,-4%,-3%,-1%,x,RECQ1 inh conf=14%;ADP FP counter=u
COC(=O)c1ccc(CC(=O)c2c(C)cc(O)cc2O)o1,u,u,u,u,-8%,u,
COc1cc(/C=N/Nc2ccc(S(N)(=O)=O)cc2[N+](=O)[O-])cc(OC)c1O,u,-9%,-9%,-6%[11.6 µM],-9%,x,
CC(=C/C=C/C(C)=C/C=C/C=C(C)/C=C/C=C(C)/C=C/C(=O)O)/C=C/C(=O)O,u,x,-15%,x,x,x,
CCOc1ccc(NC(=O)c2nc(S(=O)(=O)Cc3ccc(F)cc3)ncc2Cl)cc1,x,-27%,x,x,x,x,
SMILES,APEX1 inh,FEN1 inh,RECQ1 inh-1,WRN helicase inh,BLM inh,RECQ1 inh-2,others
CCCN(CCC)C(=O)Cn1c(=O)n(-c2ccccc2)c(=O)c2c3c(sc21)CCCC3,x,-6%,x,x,-4%,x,
O=C1NC(=S)S/C1=C\C=C\c1ccc([N+](=O)[O-])o1,2.8µM*,32µM*,13µM*,40µM*,-14%,x,RECQ1 inh conf=u
COC(=O)c1ccccc1NC(=O)Cn1c(=O)n(-c2ccc(C)cc2)c(=O)c2ccccc21,x,14%,x,x,-12%,x,
Cc1ccc(S(=O)(=O)Oc2ccc(C3C4=C(CCCC4=O)OC4=C3C(=O)CCC4)cc2)cc1,-3%,-9%,-10%,-9%,-11%,x,
CC1CCCCC1NC(=O)COC(=O)c1c2c(nc3ccccc13)/C(=C/c1ccco1)CC2 (centres undefined),u,u,13µM*,u,u,u,RECQ1 inh conf=1%[114 µM]
CCC(C)NC(=O)c1ccccc1NC(=O)c1ccc(CSc2ccc(C)cc2)cc1 (centres undefined),8%,-5%,5µM*,-13%,-4%,-16%,RECQ1 inh conf=-8%[114 µM];ADP FP counter=5%[91.9 µM]
COc1ccc(CCNC(=O)CCSCc2ccccc2Cl)cc1OC,x,-6%,x,x,3%,x,
O=[N+]([O-])c1ccc2c(c1)C=CC2,x,-20%,x,x,x,x,
O=C(COc1ccccc1)Nc1ccc2nc(SCC(=O)N3CCCC3)sc2c1,x,-6%,x,x,-4%,x,
CC(=O)NCc1nc2cccnc2n1Cc1ccccc1,x,8%,x,x,0%,x,
O=C(Nc1ccc(-n2nncc2-c2ccco2)cc1)c1cc2ccccc2oc1=O,u,-22%,6.3µM*,50µM*,-18%,u,RECQ1 inh conf=4.5µM*;ADP FP counter=4%[91.9 µM]
CCC1(C)NC(=O)N(CC(=O)Nc2sc3c(c2C(=O)OC)CCCCC3)C1=O (centres undefined),3%,-11%,0%,-20%[57.1 µM],-4%,x,
CCc1nc(Nc2ccc(N3CCN(C(C)=O)CC3)cc2)c2oc3ccccc3c2n1,u,-10%,u,-20%,-14%,-17%,
Oc1ccc2c(c1)OC(c1ccc(O)c(O)c1)C(O)C2 (centres undefined),u,x,-11%,x,-3%,x,
O=C1/C(=C/c2ccc(O)c(O)c2)Oc2ccccc21,u,x,u,x,-28%,45µM*,
O=[N+]([O-])c1cccc(CN2C(COCc3ccccc3)CCC=CS2(=O)=O)c1 (centres undefined),-4%,13%,-8%,x,-4%,x,
